Screening data as filed in PubChem.
A selection: hits, their analogues and other compounds. The true share with any hit is near 17%.
DT40 TDP1 no CPT = qHTS for Inhibitors of human tyrosyl-DNA phosphodiesterase 1 (TDP1): qHTS in cells in absence of CPT; DT40 Tdp1-/- hTDP1 cells, no CPT, ATP luminescence, 48 h; Potency, µM (series often up to 46.2 µM), for the others: at the highest dose activity change, negative = growth inhibition, actives largely listed as inhibitors; hit rate 15% among 420,000; AID 686978, 2013; note: % is set by controls: 0 for no effect and ±100 for the full control effect; nearly all actives have a fitted effect of over 55% in size
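Cells were dispensed at 400 per well, compounds added by pin tool, plates incubated ≥48 hr at 37 °C, then CellTiter-Glo added for 30 min at room temperature before luminescence reading. Line: DT40 Tdp1-/- complemented with hTDP1; camptothecin omitted.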
ClpP mod = qHTS Assay for Activators of ClpP; ATP-dependent Clp protease proteolytic subunit (Bacillus subtilis (strain 168)), P80244; purified B. subtilis ClpP, FRET peptide cleavage, 20 min; Potency, µM (series often up to 57.5 µM), without a hit: at the top dose activity change, negative = active; hit rate 1.9% among 340,000; AID 651965, 2013; active = well fitted falling curve with a large enough effect; inconclusive = small, poorly fitted or top-dose-only effect; inactive = no such curve, though single readings can be large or run the other way; note: the source files actives as falling curves though it sought activators and does not explain the sign; nearly all actives have a fitted effect of over 65% in size
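ClpP 10 microg/mL final, pH 8 Tris/KCl buffer with BSA, glycerol, Tween-20; compound pinned in; FRET-FV substrate; RT 20 min; Ex320/Em430; ΔFRET vs ADEP 5.8 microM, DMSO, no enzyme.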
TDP1 cell CPT = growth inhibition of DT40 Tdp1-/-;hTDP1 cells with camptothecin (screen for TDP1 inhibitors). chicken DT40 Tdp1-/-;hTDP1 cells + 20 nM CPT, ATP luminescence, 48 h. Potency, µM (top dose mostly 46.2 µM), without a hit: at the top dose activity change, negative = growth inhibition, most hits filed as inhibitors. hit rate 12% among 420,000; note: % is set by controls: 0 for no effect and ±100 for the full control effect; nearly all actives have a fitted effect of over 55% in size
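Chicken DT40 Tdp1-/- cells complemented with human TDP1, 400 cells/well, exposed to compounds plus 20 nM camptothecin for at least 48 h at 37 C; viability read as ATP content by CellTiter-Glo luminescence.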
TDP1 block = inhibitors of human tyrosyl-DNA phosphodiesterase TDP1; Potency, µM (titrated, usually from 130 µM), without a hit: at the top dose activity change, negative = inhibition, actives largely listed as inhibitors; recombinant TDP1, AlphaScreen DNA substrate cleavage; Q9NUW8; hit rate 0.28% among 350,000; AID 485290; note: % is set by controls: 0 for no effect and ±100 for the full control effect; nearly all actives have a fitted effect of over 40% in size
Target sequence (Q9NUW8 whole entry, looked up): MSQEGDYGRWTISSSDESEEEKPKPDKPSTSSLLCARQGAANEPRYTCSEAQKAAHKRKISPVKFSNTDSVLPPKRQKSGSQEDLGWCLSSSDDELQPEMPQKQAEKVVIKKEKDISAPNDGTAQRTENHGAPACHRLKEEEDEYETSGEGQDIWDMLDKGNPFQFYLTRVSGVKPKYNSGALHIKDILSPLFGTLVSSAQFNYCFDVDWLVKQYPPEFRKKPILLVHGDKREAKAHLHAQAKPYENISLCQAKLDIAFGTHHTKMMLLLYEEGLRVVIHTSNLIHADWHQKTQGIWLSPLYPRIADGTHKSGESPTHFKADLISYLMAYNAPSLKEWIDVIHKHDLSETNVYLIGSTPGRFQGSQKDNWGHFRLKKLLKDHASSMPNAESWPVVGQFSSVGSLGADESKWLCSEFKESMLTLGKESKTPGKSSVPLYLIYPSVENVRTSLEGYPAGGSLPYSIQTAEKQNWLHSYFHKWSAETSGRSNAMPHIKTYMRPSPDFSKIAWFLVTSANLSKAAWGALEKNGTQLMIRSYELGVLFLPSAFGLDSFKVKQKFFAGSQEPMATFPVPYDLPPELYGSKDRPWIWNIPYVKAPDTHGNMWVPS
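Compounds were preincubated with Tdp1 (1 nM final) for 15 min at room temperature before substrate (15 nM final) started a 5 min reaction; beads (10 ug/ml final) were then added for 10 min before AlphaScreen detection.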
An asterisk follows results filed as active; [ ] = dose if it differs, or a comment. Unless noted, calls come from the whole dose curve; as a rule, active = well fitted curve in the direction sought with a large enough effect; inconclusive = small, poorly fitted or top-dose-only effect, or another doubt; inactive = no such curve, though single readings can be large; an effect the other way counts as inactive or inconclusive. Potency is the fitted concentration of half-maximal effect.

Screening O=C(COc1ccc(Cl)cc1)Nc1ccc(-c2nc3ccccc3s2)c(O)c1 returned DT40 TDP1 no CPT 18.4µM*, ClpP mod 4.0%, TDP1 cell CPT inconclusive and TDP1 block 4.0%[12.3 µM].
`NC(=O)c1ncn([C@@H]2O[C@H](CNCc3ccccc3OCc3ccc(Cl)cc3Cl)[C@@H](O)[C@H]2O)n1` gave DT40 TDP1 no CPT -18.0%, ClpP mod 2.7% and TDP1 cell CPT -26.8%.
Screening CCOC(=O)N(C)C[C@@H]1OCc2cnnn2CCCC(=O)N([C@@H](C)CO)C[C@@H]1C returned DT40 TDP1 no CPT -10.9%, ClpP mod 1.1% and TDP1 cell CPT 1.5%.
Screening CSc1ccc(CNC(=O)c2ccccc2NC(=O)c2nsc3ccccc23)cc1 returned DT40 TDP1 no CPT inconclusive, ClpP mod -13.4%, TDP1 cell CPT inconclusive and TDP1 block 0.0%.
O=C(Cn1nc(Cc2cccnc2)c2ccccc2c1=O)Nc1ccc(F)c(Cl)c1 was read as DT40 TDP1 no CPT 16.4µM*, ClpP mod -1.4%, TDP1 cell CPT -7.9% and TDP1 block 3.8%.
CCN(CC)S(=O)(=O)c1ccc(C(C)NC(=O)Cc2c[nH]c3ccccc23)cc1 (centres undefined) was read as DT40 TDP1 no CPT inconclusive and TDP1 cell CPT -16.8%.
For Cc1ccc(OCCN2C(=O)c3ccccc3C2=O)c(C)c1 the results were DT40 TDP1 no CPT -8.2%, ClpP mod -0.2%, TDP1 cell CPT 25.2% and TDP1 block -1.0%.
C=CCn1c(=O)c2c(nc(-c3ccccc3)n2C)n(C)c1=O was read as DT40 TDP1 no CPT 0.1%, TDP1 cell CPT -27.1% and TDP1 block -1.2%.
`CC(C)(C)c1cc(NC(=O)Nc2ccc(Br)cc2Cl)no1` gave DT40 TDP1 no CPT inconclusive, TDP1 cell CPT 20.6µM* and TDP1 block 2.6%.
For CCCCC[C@H]1CN(Cc2ccc(OC)cc2)C(=O)[C@@H]1CC(=O)NCc1ccccc1 the results were DT40 TDP1 no CPT 11.2µM*, ClpP mod -2.2% and TDP1 cell CPT 11.6µM*.
Screening O=C(Nc1ccc(Cl)cc1)c1ccc(-n2cccn2)c([N+](=O)[O-])c1 returned DT40 TDP1 no CPT 14.6µM*, ClpP mod -1.2%, TDP1 cell CPT 23.1µM* and TDP1 block 6.3%.
Screening Cc1csc(NC(=O)CCCC(=O)c2ccccc2)n1 returned DT40 TDP1 no CPT -17.0%, ClpP mod 1.1% and TDP1 cell CPT 17.4%.
COc1ccc(/C=C/c2nc(C#N)c(N3CCCCCC3)o2)cc1OC was read as DT40 TDP1 no CPT 8.2µM*, ClpP mod 4.4%, TDP1 cell CPT 11.6µM* and TDP1 block 2.3%.
Screening COC(=O)c1ccc(NC(=O)CN(Cc2ccccc2)S(=O)(=O)c2ccc(C)cc2)cc1 returned DT40 TDP1 no CPT inconclusive, ClpP mod -3.5% and TDP1 cell CPT inconclusive.
O=C(NC1CC1)c1cc(-c2ccco2)nc2ccccc12 was read as DT40 TDP1 no CPT 8.7%, TDP1 cell CPT -2.6% and TDP1 block 4.47µM*.
Screening COc1cc(C#Cc2c(-c3cncn3C)n(C)c3ccc(-c4ccc5[nH]ccc5c4)cc23)cc(OC)c1 returned DT40 TDP1 no CPT inconclusive, ClpP mod 3.3%, TDP1 cell CPT inconclusive and TDP1 block 2.4%.
For CCOc1ccccc1NC(=O)CN(C)S(=O)(=O)c1ccc2nc(C)sc2c1 the results were DT40 TDP1 no CPT -28.3%, ClpP mod -10.8%, TDP1 cell CPT -6.0% and TDP1 block 0.0%.
For O=C(CCl)N(c1ccc(Cl)cc1)c1c[nH]c2ccccc12 the results were DT40 TDP1 no CPT 1.84µM*, ClpP mod -1.1%, TDP1 cell CPT 1.84µM* and TDP1 block 2.3%.
For CC(=O)c1ccc(C(=O)N2CCc3c([nH]c4ccccc34)C2c2ccccn2)s1 (centres undefined) the results were DT40 TDP1 no CPT 20.6µM*, TDP1 cell CPT inconclusive and TDP1 block 0.0%.
For Cc1cc2oc(C(=O)Nc3ccc(S(=O)(=O)N4CCC(C)CC4)cc3)cc(=O)c2cc1C the results were DT40 TDP1 no CPT -7.9%, ClpP mod -1.1%, TDP1 cell CPT -3.4% and TDP1 block 8.6%.
`CCOC(=O)C1(Cc2ccccc2)CCN(Cc2ccc3c(c2)OCCO3)CC1` gave DT40 TDP1 no CPT -17.3%, TDP1 cell CPT 0.4% and TDP1 block 3.0%.
For CCOCCc1nn2c(=O)cc(COC(=O)c3ccc4c(c3)OCO4)nc2s1 the results were DT40 TDP1 no CPT inconclusive, ClpP mod 1.3%, TDP1 cell CPT inconclusive and TDP1 block 3.2%.
CCOc1ccc(OCCCCNCCN)cc1 was read as TDP1 block 3.9%.
For CC=C1C2C=C(C)CC1(N)c1ccc(=O)[nH]c1C2 (centres undefined) the results were DT40 TDP1 no CPT -0.6%, TDP1 cell CPT -18.9% and TDP1 block 6.1%.
For CC(=O)c1c(C)[nH]c(C(=O)OCc2cccc(C)c2)c1C the results were DT40 TDP1 no CPT 13µM*, TDP1 cell CPT 16.4µM* and TDP1 block 13.4%.
For N#Cc1cccc(-c2nc(N3CCNCC3)c3ccccc3n2)c1 the results were DT40 TDP1 no CPT 18.4µM*, TDP1 cell CPT inconclusive and TDP1 block -3.4%[56.1 µM].
For CSc1ccccc1NC(=S)N/N=C/c1cccn1Cc1ccc(F)cc1 the results were DT40 TDP1 no CPT 23.1µM*, TDP1 cell CPT inconclusive and TDP1 block 7.5%.
Screening Cc1ccc2c(c1)/C(=C/c1ccccc1)C(=O)N2 returned DT40 TDP1 no CPT inconclusive and TDP1 cell CPT -11.7%.
`CCc1ccccc1OCCSc1nnc(-c2cc(OC)c(OC)c(OC)c2)o1` gave DT40 TDP1 no CPT 18.4µM*, ClpP mod 25.1µM*, TDP1 cell CPT 18.4µM* and TDP1 block 11.4%.
For CCOC(=O)c1cc(C)n(CC2CCC(C(=O)Nc3ccc(Cl)cc3)CC2)c1C (centres undefined) the results were DT40 TDP1 no CPT 11.6µM*, ClpP mod -6.7%, TDP1 cell CPT 18.4µM* and TDP1 block 2.8%.
Screening Cc1cccc(NC(=O)CSc2ncc3c(n2)-c2cc(Cl)ccc2N(C)S3(=O)=O)c1C returned DT40 TDP1 no CPT inconclusive, ClpP mod 4.1%, TDP1 cell CPT inconclusive and TDP1 block 5.3%.
CCOC(=O)c1ccc(NC(=O)CSc2nccn2-c2ccc(OCC)cc2)cc1 was read as DT40 TDP1 no CPT inconclusive, ClpP mod -2.0%, TDP1 cell CPT inconclusive and TDP1 block 0.0%[12.3 µM].
CCOC(=O)CNc1nc(Cl)nc(N2CCCCC2)n1 was read as DT40 TDP1 no CPT -4.2%, ClpP mod 0.8% and TDP1 cell CPT 3.1%.
